# In PubChem BioAssay (EPA / NIEHS):
# Calls of active or inactive are those of the source. The calls were made as follows: active = hit-call score of the fitted dose curve at least 0.9, where 1 is the maximum; inactive = score below 0.9.
# Read-out: Matrix Metallopeptidase 9 (MMP9), MMP9 (gene 4318)
# Test: BSK_KF3CT_MMP9: BioMAP Diversity Plus: KF3CT Assay for Matrix Metallopeptidase 9 (MMP9) Biomarker Activity (AID 2283074);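 as to AC50: MMP9 protein level quantified by ELISA in the co-culture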
# Details: primary human keratinocytes with fibroblasts; actives raise or lower the signal
# Summary of the method: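 ELISA read-out of MMP-9 at 24 h post-dosing in a co-culture of human skin keratinocytes and foreskin fibroblasts. Gain or loss of signal was fitted in both directions against DMSO.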
Structure (SMILES),AC50,outcome
O=c1n(CC2CO2)c(=O)n(CC2CO2)c(=O)n1CC1CO1 (configuration not stated),20 µM (active),–
O=C1CCC(N2C(=O)c3ccccc3C2=O)C(=O)N1 (configuration not stated),–,inactive
Cc1[nH]cnc1C[C@H]1CCc2c(C)c3ccccc3n2C1=O,–,inactive
On1ccccc1=S,8.53 µM (active),–
CCCC(=O)OCC,–,inactive
CCn1nc(Cc2ccccc2)cc1C1CCN(C[C@H]2C[C@H](N(C)[C@@H](C(=O)O)C(C)C)C[C@@H]2c2cccc(F)c2)CC1,–,inactive
CC(C)CCO,–,inactive
Cc1ccc(N)cc1O,–,inactive
COc1ccc2sc(C(=O)Nc3nnn[nH]3)c(OC(C)C)c2c1,27 µM (active),–
O=C(O)CC(O)C(=O)O (configuration not stated),–,inactive
CCCCCCCCCCCCCCCO,–,inactive
Nc1ccc(Nc2ccccc2)cc1,3.97 µM (active),–
